Experimental data: PubChem BioAssay AID588707 (Southern Research Specialized Biocontainment Screening …, 2011)
Results filed as inconclusive are left out. Values without a mark were called inactive.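 How the source made its calls: active means viability below 80% at one or more tested concentrations, flagged as toxic; inconclusive means replicate runs disagree on whether the viability criterion is met; inactive means viability at or above 80% at every dose.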

Test: viability reduction of Vero E6 cells – cell-based, M17 leucyl aminopeptidase campaign, cytotoxicity control for P. falciparum PFM17LAP inhibitor project, dose response (AID 588707)
Conditions: CellTiter-Glo luminescence, 72 h; series mostly up to 50 µM; viability: at the top concentration

Row | SMILES | viability
1 | O=C(CSc1nccc(=O)[nH]1)Nc1ccc(N2CCOCC2)cc1 | 109%
2 | COC(=O)c1cc(OC)c(OC)cc1NC(=O)c1sc2nc(C)ccc2c1N | 92.5%
3 | O=C(O)c1ccccc1C(=O)Nc1nc2c(s1)CCCC2 | 96.9%
4 | O=C(CSc1ccccc1)Nc1cccc2c1C(=O)NC2=O | 87.4%
5 | COc1ccc(-c2nnc(NC(=O)C3CC(C)=C(C)CC3C(=O)O)s2)cc1 (configuration not stated) | 92.6%
6 | COC(=O)c1c(NC(=O)c2ccccc2C(=O)O)sc2c1CCCC2 | 87.6%
7 | COC(=O)c1ccccc1NC(=O)c1cc2cc3ccc(C)cc3nc2s1 | 92.9% [at 25 µM]
8 | O=C(CSc1nc(O)cc(=O)[nH]1)Nc1ccccc1 | 90.7%
9 | CC(C)C[C@H](N)C(=O)NO | 110%
10 | CC1=C(C)CC(C(=O)Nc2nc(-c3cc(C)ccc3C)c(C)s2)C(C(=O)O)C1 (configuration not stated) | 89%
11 | Cc1cc(=O)[nH]c(SCC(=O)Nc2ccccc2)n1 | 94.7%
12 | COc1cc(NC(=O)CSc2ccccc2)c(C(=O)O)cc1OC | 105%
13 | Cc1cc(SCC(=O)Nc2ccccc2C(=O)O)nc2ccccc12 | 88.5%
14 | N[C@@H](Cc1c[nH]c2ccccc12)C(=O)NO | 104%
15 | O=C(Nc1ccc(Cl)cc1)Nc1ccccc1C(=O)O | 82.2%
16 | O=C(CSc1nccc(=O)[nH]1)Nc1ccc(Oc2ccccc2)cc1 | 80%
17 | NC(N)=NCCC[C@H](N)C(=O)NO | 107%
18 | COC(=O)c1c(NC(=O)C2CC=CCC2C(=O)O)sc(C)c1-c1ccc(C)cc1 (configuration not stated) | 93.1%
19 | O=C1OCCC1Sc1nnc(NC2CCCCC2)s1 (configuration not stated) | 95.9%
20 | COC(=O)c1ccccc1NC(=O)c1ccc2c(Cl)c3c(nc2c1)CCC3 | 94.4% [at 25 µM]
21 | Cc1ccc(NC(=O)CSc2nc(O)cc(=O)n2Cc2ccccc2)cc1 | 94.2%
22 | COC(=O)c1c(NC(=O)C2CCCCC2C(=O)O)sc2c1CCC(c1ccccc1)C2 (configuration not stated) | 81.5%
